Source: PubChem BioAssay
Compounds with a hit are over-represented: about 0.56% of the library has one in this group of screens.
CBFb RUNX1 block = qHTS Assay for Compounds Blocking the Interaction Between CBF-beta and RUNX1 for the Treatment of Acute Myeloid Leukemia; Runt-related transcription factor 1 (Homo sapiens) + Core-binding factor subunit beta …; AlphaScreen CBFb-His/RUNX1-biotin binding, biochemical; Potency, µM (titrated, usually from 59.8 µM), for inactives: at the top dose activity, negative = inhibition, actives largely listed as inhibitors; 230,000 tested, under 10 active; AID 1477, 2009; note: % of control where 0% means no effect
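His-tagged CBF-beta and biotinylated RUNX1 (30 nM each) were premixed 20 min at room temperature, exposed to compound for 15 min, then given nickel-chelate and streptavidin AlphaScreen beads (50 ng each). After 90 min, AlphaScreen signal was read.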
Tb PFK inh = qHTS Assay to Find Inhibitors of T. brucei phosphofructokinase; ATP-dependent 6-phosphofructokinase (Trypanosoma brucei brucei), O15648; T. brucei PFK, ADP-Glo luminescence; Potency, µM (highest dose often 57.5 µM), inactives show at the highest dose activity, negative = inhibition, actives largely listed as inhibitors; 330,000 compounds, 0.17% hits; AID 485367, 2010;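 note: potency is the fitted concentration of half-maximal effect; 0% = uninhibited 1x PFK enzyme wells and -100% = no-enzyme wells; nearly all actives have a fitted effect of over 60% in size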
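Luminescent ADP detection (ADP-Glo, two-step: ATP depletion then ADP-to-ATP conversion for luciferase) reported PFK activity after 45 min room-temperature reaction of 1.25 nM enzyme with 0.5 mM F6P and 0.1 mM ATP at pH 8.0.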
GALK inh = qHTS Assay for Inhibitors of Human Galactokinase (GALK) | Purified GALK, Kinase-Glo residual ATP luminescence | Potency, µM (top dose mostly 57.5 µM), for the others: at the top dose activity change, negative = inhibition, usual class: inhibitors | 270,000 compounds, 0.007% hits | AID 1868, 2009; note: potency is the fitted concentration of half-maximal effect; % is set by controls: 0 for no effect and ±100 for the full control effect
Target sequence (P51570 whole entry, looked up): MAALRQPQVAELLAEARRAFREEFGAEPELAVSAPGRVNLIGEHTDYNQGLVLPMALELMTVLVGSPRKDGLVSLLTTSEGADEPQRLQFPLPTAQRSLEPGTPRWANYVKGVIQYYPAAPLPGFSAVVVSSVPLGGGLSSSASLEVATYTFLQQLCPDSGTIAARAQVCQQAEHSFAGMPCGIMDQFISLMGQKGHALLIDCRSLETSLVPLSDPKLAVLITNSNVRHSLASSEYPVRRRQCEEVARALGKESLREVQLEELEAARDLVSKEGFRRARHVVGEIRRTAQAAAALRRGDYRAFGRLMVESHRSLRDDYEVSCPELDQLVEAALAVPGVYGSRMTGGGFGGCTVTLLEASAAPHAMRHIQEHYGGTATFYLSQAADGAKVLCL
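Human GALK (5 nM) with 35 uM ATP and 100 uM galactose in 20 mM HEPES pH 8.0, 5 mM MgCl2, 60 mM NaCl, 1 mM DTT, 0.01% BSA. After 1 h at room temperature, leftover ATP was read by Kinase-Glo Plus luminescence.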
PKM2 activator = qHTS Assay for Activators of Human Muscle isoform 2 Pyruvate Kinase. Potency, µM (titrated, usually from 57.5 µM), without a hit: at the highest dose activation, actives largely listed as activators. Pyruvate kinase PKM (Homo sapiens), P14618. purified PKM2, Kinase-Glo ATP luminescence, activation; response scale: 0% is enzyme alone, no compound. 260,000 compounds, 0.34% hits. AID 1631, 2009; note: potency is the fitted concentration of half-maximal effect; % is set by controls: 0 for no effect and ±100 for the full control effect; nearly all actives have a fitted effect of over 55% in size
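Kinase-Glo luminescence reports ATP generated from ADP (0.1 mM) and PEP (0.5 mM) by purified hPK-M2 after 1 h at room temperature, pH 7.2 imidazole buffer; intermediate enzyme activity allows detecting inhibitors and activators.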
KinaseGlo FLuc = Counterscreen for Luciferase (Kinase-Glo TM) Inhibition; AID 1379, 2008; 200,000 compounds, 0.28% hits; Potency, µM (titrated, usually from 38.3 µM), for inactives: at the highest dose activity change, negative = inhibition, usual class: inhibitors; Kinase-Glo luciferase, ATP luminescence, 8 min; note: potency is the fitted concentration of half-maximal effect; % is set by controls: 0 for no effect and ±100 for the full control effect; nearly all actives have a fitted effect of over 60% in size
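Compound is pinned into ATP-containing buffer (10 uM ATP, imidazole pH 7.2, 7 mM MgCl2). Kinase-Glo luciferase reagent is then added. Light output is recorded following an 8-min room-temperature incubation.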
* = called active by the depositor; ? = inconclusive; . = not tested or not shown; [ ] = another dose, or the depositor's remark. Calls come from the whole dose curve; as a rule, active = well fitted curve in the direction sought with a large enough effect; inconclusive = small, poorly fitted or top-dose-only effect, or another doubt; inactive = no such curve, though single readings can be large; an effect the other way counts as inactive or inconclusive.

SMILES | CBFb RUNX1 block | Tb PFK inh | GALK inh | PKM2 activator | KinaseGlo FLuc
Cc1ccc(C)n1Cc1ccc(C(=O)O)cc1 | . | 6.7µM* | -3% | 26% | 1%
Cc1cccc(NS(=O)(=O)c2ccc(Cl)c(C(=O)O)c2)c1 | . | . | . | . | 1%
COc1ccc2cc3c(N)nn(C(=O)c4ccc(F)cc4)c3nc2c1 | 5% | -6% | 3% | 3% | .
O=Nc1ccc(NO)cc1 | 11%[21.7 µM] | . | . | . | .
Clc1cccc(OCCn2ccnc2)c1 | . | 27µM* | -2% | 0%[11.5 µM] | .
N[C@H](CSSC[C@@H](N)C(=O)O)C(=O)O | 3% | . | . | . | .
Cc1cc(NC(=O)CSc2ccc(-c3ccccc3)nn2)no1 | 1% | -1% | 1% | 16µM* | -2%
COc1ccc(NC(=O)CN(C)S(=O)(=O)c2ccc(Cl)cc2)c([N+](=O)[O-])c1 | 3% | 0% | -1% | 1% | -4%
O=C(Nc1ccc(Cl)cc1)N1N=CCC1c1ccccc1 (stereo not given) | 7% | 2% | 2% | -4% | .
Cc1ccccc1OCc1nnc2c3cnn(C)c3ncn12 | 4% | 4% | 4% | 28µM* | -9%
N/C(=N/OC(=O)c1ccccc1Cl)c1nonc1N | 2% | 1% | 8% | -59% | ?
Cc1ccc(-n2c(=O)[nH]c3c(C(N)=O)nc(-c4ccc(C)o4)nc32)cc1 | 3% | -2% | 2% | 14µM* | 12%
C=CCN(CC=C)c1cnn(-c2nc3ccccc3[nH]2)c(=O)c1Cl | -2% | -3% | 2% | -30% | 14µM*
COc1cccc(OCCn2ccnc2)c1 | 4% | ? | 0% | -5% | 3%
COc1ccc(-c2cc(C(=O)N/N=C\c3cc(OC)c(OC)c(OC)c3)[nH]n2)cc1 | . | . | . | . | -3%
COc1cc(C/C=C\c2ccccc2)c(OC)cc1O | ? | . | . | . | 1%
COc1ccccc1-n1cnnc1SCC(=O)N1CCN(S(=O)(=O)c2ccccc2)CC1 | 5% | 1% | 0% | 16µM* | -3%
O=[N+]([O-])c1ccc([C@@H](Nc2ccccc2)c2ccc3cccnc3c2O)cc1 | . | . | . | . | -4%[7.66 µM]
COc1ccc(-n2cc(C(=O)c3ccccc3O)cn2)cc1 | 4% | -7% | 4% | -2% | 10µM*
COc1ccc(C(=O)N=c2nc3ccccn3s2)cc1 | -2% | -13% | 5% | -76% | 7.9µM*
Cc1ccc(S(=O)(=O)c2cc(O)ccc2O)cc1C | -2% | -4% | -1% | 16µM* | -1%
O=c1c2ncn([C@@H]3O[C@@H]4COP(=O)(O)O[C@H]4[C@H]3O)c2nc2[nH]c(-c3ccccc3)cn12 | 22% | . | . | . | .
COc1ccc(S(=O)(=O)N2CCN(C(=O)C3COc4ccccc4O3)CC2)cc1 (stereo not given) | . | 27µM* | . | . | .
CCCOc1ccc2cc(-c3ccccn3)c(=O)oc2c1 | ? | -15% | 9% | -40% | 13µM*
CC(C)(C)C(=O)Nc1ccc(C(=O)Nc2cccc(Oc3ccc(C(=O)O)c(C(=O)O)c3)c2)cc1 | . | 21µM* | -1% | 0%[11.5 µM] | .
SMILES | CBFb RUNX1 block | Tb PFK inh | GALK inh | PKM2 activator | KinaseGlo FLuc
CN1[C@H]2CC(OC(=O)[C@H](CO)c3ccccc3)C[C@H]1[C@H]1O[C@H]12 (stereo not given in full) | 25%[21.7 µM] | . | . | . | .
C(=C\c1ccco1)/c1nc2ccccc2[nH]1 | 5% | -19% | 10% | -23% | 13µM*
CC1=C(C(=O)O)N2C(=O)[C@@H](NC(=O)[C@@H](N)c3ccccc3)[C@@H]2SC1 | -13%[21.7 µM] | . | . | . | -2%[17.1 µM]
O=C(CCc1ccccc1)N1CCN(S(=O)(=O)c2cccs2)CC1 | . | -2% | -4% | 3.5µM* | .
c1ccc2nc(-c3nc4ccccc4o3)ccc2c1 | -4% | ? | 6% | -82% | 1µM*
Cc1ccccc1C | 14%[21.7 µM] | . | . | . | .
Cc1cc(C)c(NN=c2c(=O)c3ccccc3c2=O)c(C)c1 | -13% | -8% | -2% | -9% | -4%
O=C(Nc1cccc(O)c1)c1noc2c1CCc1ccccc1-2 | -5% | -9% | 0% | 7% | 14µM*
COc1ccc(N=C(C)C2=C(O)c3ccccc3C2=O)cc1 | -10% | 9% | 1% | -1% | -9%
COc1cc(OC)cc(C2=Nn3c(nnc3-c3ccccc3OC)SC2)c1 | -9% | . | . | . | .
O=C(Nc1nc2ccccc2[nH]1)c1ccccc1 | -3% | -3% | 3% | -57% | 11µM*
Cc1ccc(CNC(=O)C2c3ccccc3C(=O)N3CCc4ccccc4C23)o1 (stereo not given) | -6% | -7% | 2% | 10µM* | -6%
COc1cc(C2SCCCCCCCCCCSC(c3ccc(O)c(OC)c3)SCCCCCCCCCCS2)ccc1O (stereo not given) | . | . | . | . | -5%[7.66 µM]
c1ccc(Cn2nnc3c(N4CCc5ccccc5C4)ncnc32)cc1 | -4% | 3% | 5% | 14µM* | 0%
O=C(CCN1C(=O)/C(=C/c2cccs2)SC1=S)Nc1cccc(O)c1 | . | 2% | 11% | 5µM* | .
O=c1c(=NNc2ccccc2Cl)c(=O)c2ccccc12 | -9% | 3% | 8% | -20% | 6.3µM*
CS(=O)(=O)Nc1ccc(Nc2c3ccccc3nc3ccccc23)cc1 | . | . | . | . | -2%[7.66 µM]
CCCCNc1nc2c(S(=O)(=O)c3ccccc3)nnn2c2ccccc12 | 7% | -6% | -1% | 0% | -8%
COC(=O)Nc1ccc(Cl)c(Cl)c1 | 14% | . | . | . | .
O=C1C(C=Nc2ccccc2)=C(O)c2ccccc21 | -1% | -6% | 1% | -34% | 13µM*
Cc1ccccc1/C=C1\CCCc2ccccc2C1=O | 0% | -6% | 4% | -6% | ?
